For 107 compounds, manual score results are on record in PubChem BioAssay AID623868 (Vanderbilt High Throughput Screening Facility, 2012).

SMILES strings stand for the structures. Screen size: about 2,100 compounds; about 760 (36%) were called active. Not all results are given here. Unmarked numbers belong to inactive results.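 The calls were made as follows: active = thallium-flux fluorescence traces judged by eye to show enhanced or reduced glutamate response, manual score 1 or -1, so both directions (some results past the limit were not filed as active); inactive = the rest, including fluorescent or raised-baseline compounds.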

This assay can be described thus: non-GIRK thallium flux modulation in mGlu8 cells, confirmation, counter-screen for GIRK activator project, cell-based, HEK-293 rmGlu8, no GIRK (AID 623868).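 Also: extra codes mark interference with 3 for fluorescent and 4 for baseline rise.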 To be noted: thallium flux fluorescence, at 10 µM, actives lie on both sides, codes: 1 enhancer, -1 blocker, 0 none, thallium stimulus containing EC20 glutamate. In general terms: The purpose of a counterscreen is to sort out artefacts and off-target activity.
For the compound `CO/N=C(\Cn1ncc(N2CCCC2)c(Br)c1=O)c1ccc(Cl)cc1`, the manual score is 0. `CCn1cc(C(=O)N2CC=C(c3ccccc3)CC2)c(=O)c2ccc(C)nc21`: the manual score is -0.5. For `O=C(CSc1ccccc1)N(c1ccc(Br)cc1)c1nccs1` the value was 0; for `CCCCn1c(O)c(N=Nc2ccccn2)c2ccccc21`, 1 (active); for `CCN1CCCC1CNC(=O)C1CCN(Cc2nc(-c3cccc(Br)c3)oc2C)CC1` (configuration not stated), 0.

As to `CC1CCN(c2c([N+](=O)[O-])c(=O)oc3ccccc23)CC1`, the manual score is 0. For `CCc1cc(-c2n[nH]c(=S)n2C(C)c2ccccc2)cs1` (configuration not stated) the value was 1 (active). For `CC(C)n1c(=S)[nH]c2ccccc2c1=O` the value was 1 (active); for `COc1ccc(C(=O)NC(=S)N(Cc2ccccc2)Cc2ccccc2)cc1`, 1 (active). As to `CCCN(CCC)CCNC(=O)C(NS(=O)(=O)c1ccc2c(c1)CCC(=O)N2)c1ccccc1` (configuration not stated), the manual score was 0.

`S=C(N/N=C/c1ccc(Cl)cc1)N1CCOCC1`: the manual score is 1 (active). For `CCOC(=O)Cn1c(=O)oc2cc(S(=O)(=O)Nc3ccc(N(CC)CC)cc3C)ccc21` the value was 0; for `Cc1ccc(NC(=O)COn2nnc3ccc(S(=O)(=O)N(C)C)cc32)cc1F`, 0. For `C=CCn1c(-c2cccs2)nc2ccccc21` the value was 0. Consider `Cc1ccccc1NC1=NC(=S)N(c2ccccc2)C12CCOC(C)(C)C2` (configuration not stated), for which the manual score was 1 (active). As for `Cc1cc(O)c(C(C[N+](=O)[O-])c2ccc(Cl)cc2Cl)c(=O)o1` (configuration not stated), the manual score was 0. The same measure for `Cc1ccccc1OCC(=O)NNC(=S)NC(=O)c1ccco1`: 1 (active).

On to `Cc1sc2nc(C3CC3)nc(SCC(=O)N3CC(=O)Nc4ccccc43)c2c1C`, for which the manual score is 1 (active).

For `CC1CCC(n2c(=S)[nH]c3ccccc3c2=O)CC1` (configuration not stated), the manual score is 1 (active). The same measure for `O=C(CSc1nnc2ccccn12)Nc1nsc(-c2ccccc2)n1`: 0; for `CCC(=O)n1nc(-c2cccnc2)nc1NCc1ccc(OC)cc1`: -1 (active); for `O=C(NC(=S)N1CCN(Cc2ccc3c(c2)OCO3)CC1)c1cccc(Br)c1`: 1 (active). Consider `O=C(O/N=C\c1ccc(N2CCCCC2)c([N+](=O)[O-])c1)c1c(F)cccc1F`, for which the manual score was 0. The same measure for `COc1ccc(C(C)N2CC34C=CC(O3)C(C(=O)OCC(C)C)C4C2=O)cc1` (configuration not stated): 0; for `CCOC(=O)C1CCCN(c2ncnc3c2oc2ccccc23)C1` (configuration not stated): 0; for `CC1CCCN(C(C(=O)Nc2ccc3c(c2)OCO3)c2ccccc2)C1` (configuration not stated): -0.5. The same measure for `CCOc1ccc(N2C(=O)c3ccccc3C2O)cc1` (configuration not stated): 0; for `Cc1cccc(-n2c(O)c(/C=N/NC(=O)c3ccccc3Cl)c3ccccc3c2=O)n1`: 3. For `CCC(CC)c1nnc(NC(=O)c2ccc3ccccc3n2)s1` the value was 1 (active); for `O=C(c1csc2c1CCCC2)N1CCN(c2ccc(F)cc2)CC1`, 0; for `CCN(CC)c1cnn(C/C(=N\OC)c2ccc(Cl)cc2)c(=O)c1Br`, -1 (active).

For `C=CCNC(=S)Nc1nc2c(cc1C(=O)OCC)CCCC2`, the manual score is 1 (active). The same measure for `CC(C)C(=O)NC(=S)N(Cc1ccccc1)Cc1ccccc1`: 1 (active). With `Cc1cc(C)c2[nH]c(=S)cc(C)c2c1`, the manual score is 1 (active). For `CC(C)CN(C(=O)COC(=O)Cc1n[nH]c(=O)c2ccccc12)C1CCS(=O)(=O)C1` (configuration not stated) the value was 0; for `O=C(Nc1cccc(S(=O)(=O)c2cccc(NC(=O)C3CC3)c2)c1)C1CC1`, 0.5; for `CC1(C)Cc2ccccc2-c2nnc(SCC(=O)N3CCN(c4ccccc4)CC3)n21`, 0. The same measure for `CC(C)Cn1cnc2c(c(-c3ccccc3)c(-c3ccccc3)n2Cc2ccco2)c1=N`: 0; for `CCC(C(=O)OCC(=O)Nc1ccc(Cl)c(S(=O)(=O)N(C)C)c1)c1ccccc1` (configuration not stated): 0; for `O=C(/C=C/c1ccccc1)C1C(=O)c2ccccc2C1=O`: 1 (active). For `O=C(Oc1ccccc1)c1cccc(COC(=O)c2cnccn2)c1` the value was -1 (active); for `Cc1ccc(/C=N/n2c(COc3ccccc3)n[nH]c2=S)s1`, 1 (active).

With `CCN(CC)c1nc(C)nc2c1cnn2CCc1ccccc1`, the manual score was 0.

For the compound `CCN1CCN(c2ccc(NC(=O)CCc3c(C)nc4c(-c5ccccc5)c(C)nn4c3C)cc2)CC1`, the manual score is 0. The same measure for `CCCCCCCC1CC(CSC(=N)N)OC1=O` (configuration not stated): 0; for `COc1ccc(CO/N=C/c2c(C)[nH]c(=O)[nH]c2=O)cc1`: 0; for `CC(C)n1c(-c2ccc(C(C)(C)C)cc2)n[nH]c1=S`: 1 (active). In the case of `O=C(Nc1ccccc1C(=O)N/N=C/c1ccco1)c1ccccc1`, the manual score was 1 (active).

Take `CCOC(=O)c1c(CNCCN(CC)CC)n(C)c2cc(Br)c(OC)cc12`: the manual score is 0. The same measure for `Cc1ccc(C(=O)NC2(C(F)(F)F)N=C3SCCN3C2=O)cc1` (configuration not stated): 0; for `COc1ccc(CNC(=O)C(C#N)c2nc3ccccc3nc2N2CCCC2)cc1` (configuration not stated): 3. The same measure for `CCc1cc(C(=O)NNC(=S)Nc2cccc(C)c2)cs1`: 1 (active); for `CCOC(=O)C(CC)n1cnc2c(nnn2-c2ccc(OC)cc2)c1=O` (configuration not stated): -1 (active). For `N#CC1=C(N)Oc2n[nH]c(-c3cccs3)c2C1c1ccco1` (configuration not stated) the value was 3; for `CN(C)c1nc2n(c(=O)n1)C(C#N)CS2` (configuration not stated), 0. For `C(/C=C/C=C/Nc1ccccc1)=Nc1ccccc1`, the manual score is 3. For `COc1ccc(C2CC(c3ccc(Cl)c(Cl)c3)Nc3nc(N)nn32)cc1` (configuration not stated) the value was 0; for `Cc1c(NC(=S)NC(NC(=O)CC(C)C)C(Cl)(Cl)Cl)c(=O)n(-c2ccccc2)n1C` (configuration not stated), 0. For `O=c1c2cc(Cl)ccc2[nH]c(=S)n1Cc1ccco1` the value was 1 (active); for `CCc1ccc2nc(NC(=O)c3cc(C)on3)sc2c1`, 1 (active); for `COc1ccc(C(=O)C2C(c3ccc(-c4ccccc4[N+](=O)[O-])o3)NC(=O)NC2(O)C(F)(F)F)cc1` (configuration not stated), 0.5. For `CC1(C)Cc2cccc(OCC(=O)Nc3ccccc3N3CCOCC3)c2O1` the value was 0; for `COc1ccccc1C(=O)NNC(=S)NC(=O)c1sc2ccccc2c1Cl`, 1 (active); for `COc1ccc(-c2c3c([nH]c(=S)c2C#N)CCC3)cc1`, 1 (active). With `O=C(O)CN=C(NS(=O)(=O)c1ccccc1)c1ccccc1`, the manual score is 0. For `Cc1ccccc1CNC(=O)Nc1cccs1` the value was 0; for `CC(/C=N/n1c(-c2ccc(Cl)cc2)n[nH]c1=S)=C\c1ccco1`, 1 (active); for `O=C1N=C(c2ccccc2)S/C1=C\c1cccs1`, 3. Take `O=C(COc1ccccc1F)NC1CCN(Cc2ccccc2)CC1`: the manual score is 0.

Take `Cc1cc(NC(=O)CSc2nc3ccccc3c(=O)n2Cc2ccccc2)no1`: the manual score is 0. For `Cc1cc(C)c2c(c1)/C(=N/NC(=S)Nc1ccc(F)cc1)CCC2`, the manual score is 0. The same measure for `COc1ccccc1N1CCN(Cc2cc(Br)c(O)c3ncccc23)CC1`: 1 (active); for `CCOc1ccc(NC(=O)CCC(=O)c2ccc(-c3ccccc3)cc2)cc1`: 0; for `CN1/C(=C\C=C2/C(=O)Oc3ccccc3C2=O)C(C)(C)c2ccccc21`: 3. For `Cc1oc(-c2cccc(Cl)c2)nc1CN1CCCC(C(=O)NCc2ccco2)C1` (configuration not stated) the value was -1 (active); for `C/C(=N\NC(=O)c1ccccc1O)c1ccc(Br)s1`, 1 (active); for `CCN(CC)CCCn1c(=S)[nH]c2cc(Cl)ccc2c1=O`, 0. The same measure for `CCSc1nnc(NC(=O)CC)s1`: 0; for `O=C(NC(=S)N1CCN(c2ccc(F)cc2)CC1)C12CC3CC(CC(C3)C1)C2`: 1 (active).

As to `COc1ccc(OC)c(Nc2ncnc3c2cnn3-c2cccc(C)c2)c1`, the manual score was 0.

Consider `O=c1c2c(nc3c(-c4cccc(Br)c4)c[nH]n13)CCCC2`, for which the manual score was 0.

On to `C=CCOc1cccc(C2/C(=C(/O)c3ccc(C)cc3)C(=O)C(=O)N2CCN2CCOCC2)c1` (configuration not stated), for which the manual score is 0. For `CCn1c(=S)[nH]c2cc(C(=O)OC)ccc2c1=O` the value was 1 (active); for `FC(F)(F)c1cccc(NC(=S)NCc2ccccc2)c1`, 0.

As to `COc1ccc(Cl)cc1C(=O)CSc1nnnn1C1CCCC1`, the manual score was 0. Take `COc1ccccc1NC(=S)NCCc1ccc(Cl)cc1`: the manual score was 0. The same measure for `CC1=NN(c2ccccc2)C(=O)/C1=C\c1c(C)[nH]n(-c2ccccc2)c1=O`: 0; for `COc1ccccc1/C=C/C(=O)NC(=S)N(C)C1CCCCC1`: 1 (active).

On to `Cc1cc(C)cc(NC(=O)Cn2cc3c(n2)CCCCC3)c1`, for which the manual score is 0. For `Cc1ccccc1-c1nc(CS(=O)(=O)CC(=O)NCCCN2CCCC2)c(C)o1` the value was 0; for `FC(F)(F)c1cnc(NNC(=S)Nc2ccc(Cl)cc2)c(Cl)c1`, 1 (active). The same measure for `COc1cc(OC)c(-c2c3cc(O)c(=O)cc-3oc3cc(O)c(O)cc23)cc1OC`: 3; for `CN(C1CCCCC1)S(=O)(=O)c1ccc(NC(=S)NC(=O)c2cccs2)cc1`: 1 (active). The same measure for `Cc1ccc(S(=O)(=O)CC(=O)Nc2ccc(S(=O)(=O)Nc3onc(C)c3C)cc2)cc1`: 0.

As to `CCN(CC)C(=O)CSc1ncnc2sc(-c3ccccc3)cc12`, the manual score was 0.5.

On to `CCOC(=O)CSc1nc(C)c2cc(OC)ccc2n1`, for which the manual score was 0. For `O=C(NC(=S)NCc1ccc(-c2nc3ccccc3s2)cc1)c1ccco1` the value was 1 (active); for `COc1ccc(Nc2nnc(Cc3ccccc3)c(=O)[nH]2)c(OC)c1`, 0.

Take `CC(Oc1ccc2ccccc2c1)C(=O)NNC(=S)NC(=O)c1ccco1` (configuration not stated): the manual score was 1 (active). The same measure for `CC(C)NC(=S)NC(=O)c1ccc(Cl)cc1Cl`: 1 (active); for `COc1cc2cnncc2cc1OC`: 0; for `COc1cccc(NC(=O)Cn2cc3c(n2)CCCCC3)c1`: 0. Turning to `O=C(Nc1ccc(N2CCCCC2)c(Cl)c1)c1ncn[nH]1`, the manual score was 0. For `CN1CCN(C(=O)c2sc(=S)n(-c3ccccc3)c2N)CC1` the value was 0; for `CN(CCC#N)C(=O)CSc1ncnc2sc(-c3ccccc3)cc12`, 0; for `O=C(c1ccccc1CCc1ccccc1)N1CCN(c2ccccn2)CC1`, 0. For the compound `Cc1ccc(C)c(NC(=S)N=Nc2c(O)n(C)c3ccc(S(=O)(=O)N4CCOCC4)cc23)c1`, the manual score was 1 (active).
